Records with an inconclusive call do not appear. Active and inactive are the calls of the source. Calls come from the whole dose curve; as a rule, active = well fitted inhibition curve with a large enough effect; inconclusive = small, poorly fitted or top-dose-only effect, or effect the other way; inactive = flat fitted curve, though single readings scatter.
biological target: Ubiquitin carboxyl-terminal hydrolase 2 (Homo sapiens) (UniProt O75604); assay: qHTS Validation Assay for Inhibitors of Ubiquitin-specific Protease USP2a Using CHOP2 as the Reporter (AID 463106); details: USP2a cleavage of CHOP2 reporter, enzymatic; series mostly up to 38.3 µM; activity, negative = inhibition: at the top concentration
Sequence (O75604 whole entry, looked up): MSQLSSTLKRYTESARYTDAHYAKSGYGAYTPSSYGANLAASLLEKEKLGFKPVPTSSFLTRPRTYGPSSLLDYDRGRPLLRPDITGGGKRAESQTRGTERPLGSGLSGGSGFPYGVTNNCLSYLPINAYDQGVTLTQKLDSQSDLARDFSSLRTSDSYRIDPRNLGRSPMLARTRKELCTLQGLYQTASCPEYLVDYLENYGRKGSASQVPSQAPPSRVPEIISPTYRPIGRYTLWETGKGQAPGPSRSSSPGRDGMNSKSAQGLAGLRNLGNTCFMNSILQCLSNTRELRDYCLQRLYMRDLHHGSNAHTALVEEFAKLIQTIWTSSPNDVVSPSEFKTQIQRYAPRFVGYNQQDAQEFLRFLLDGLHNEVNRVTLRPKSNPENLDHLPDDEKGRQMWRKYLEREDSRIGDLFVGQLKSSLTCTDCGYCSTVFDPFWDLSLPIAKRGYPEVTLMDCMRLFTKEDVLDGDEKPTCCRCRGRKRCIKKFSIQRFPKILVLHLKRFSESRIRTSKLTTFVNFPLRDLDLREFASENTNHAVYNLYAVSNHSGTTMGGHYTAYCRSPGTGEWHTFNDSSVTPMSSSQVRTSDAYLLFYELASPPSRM
Description: NIH Molecular Libraries Screening Centers Network [MLSCN]
NIH Chemical Genomics Center [NCGC]
PI Name: Nicholson, Ben. Progenra Inc, Malvern, PA
Homeostasis of cellular proteins is maintained through a combination of synthesis and degradation. The pathway that accounts for the majority of protein degradation is the ubiquitin-proteasomal pathway. Ubiquitin (Ub) is highly conserved in all cells and the generation of a multi-Ub chain typically targets proteins for degradation by the proteasome. However, ubiquitination is highly reversible and dynamic. Deubiquitination, the reverse process, is catalyzed through the action of enzymes referred to as isopeptidases or deubiquitinating enzymes (DUBs). This group of enzymes is collectively responsible for maintaining adequate pools of free ubiquitin and regulating the ubiquitination status of cellular proteins. The class of DUBs referred to as the ubiquitin-specific proteases (USP) family functions endoproteolytically to cleave Ub chains from a wide range of protein substrates. USP2a deubiquitinates fatty acid synthase (FASN) which has recently been identified as an emerging oncology target. To identify inhibitors of USP2a a cell-free assay was employed.
The reporter enzyme chosen is an enterokinase called CHOP2, which is activated when the Ub is cleaved by USP2. The free and now activated reporter can subsequently act on its reporter substrate. […] The assay was developed by Progenra, Inc. and has been licensed for sale by LifeSensors, Inc. as Ub-CHOP2-Reporter-Kit (#PR1101).
NCGC Assay Protocol Summary:
The assay buffer, prepared fresh at the day of the assay, contains 20mM Tris-HCl pH 8.0, 2mM CaCl2, 2mM beta-Mercaptoethanol, 0.05% CHAPS. 3ul of 20nM (10nM final) USP2 core, which is stored on ice, is dispensed into a medium-binding black solid Kalypsys 1,536 well plate using the Kalypsys dispenser. The assay plate is then pinned with 23nL compound with the Kalypsys pintool in columns 5-48. The controls are pinned as follows: column 1 two-fold dilutions of 2M NEM in duplicate; column 2 2M NEM (final concentration 38.2mM); column 3&4 DMSO. The assay plate is incubated at RT for 30min. Subsequently, 1.5uL of 100nM (25nM final) Ub-CHOP2 and 1.5uL of 100nM (25nM final) Reporter Substrate (both stored on ice and protected from light) were dispensed into the plate using the Kalypsys dispenser. Plates were read after 60min RT incubation on a ViewLux (Perkin Elmer) plate reader using the following wavelengths Ex 485nm /Em 531nm.
Data were normalized to the to AC100 inhibition (NEM). Concentration-response curves were fitted to the normalized data and the concentration-response curves were then classified based on curve quality (r2), response magnitude and degree of measured activity. The time zero reading was used to flag fluorescence artifacts.
Keywords: ubiquitination, deubiquitination, proteases, profluorescent, MLSMR, MLPCN, NIH Roadmap, qHTS, NCGC
Potency is the fitted concentration of half-maximal effect.

Structure (SMILES)	activity, negative = inhibition	Potency
C=CCN1CCc2cccc3c2[C@H]1Cc1ccc(O)c(O)c1-3	-2.57% (inactive)	
NC(Cc1cc(O)c(O)cc1O)C(=O)O (stereo not given)		656 nM (active)
C[N+]1(C)CCc2cc3c(cc2[C@H]1[C@@H]1OC(=O)c2c1ccc1c2OCO1)OCO3	0.42% (inactive)	
CCCN(CCC)CCc1c[nH]c2ccc(C(N)=O)cc12	-2.03% (inactive)	
N#CCCN	0.712% (inactive)	
COc1ccc(OC)c(C(O)C(C)N)c1 (stereo not given)	3.66% (inactive)	
NC(=O)COc1c(F)cc(SCCNS(=O)(=O)c2ccccc2)cc1F	-0.944% (inactive)	
N[C@@H](Cn1oc(=O)[nH]c1=O)C(=O)O	0.62% (inactive)	
CC(=O)c1c(O)c(C)c(O)c(Cc2c(O)c3c(c(C(=O)/C=C/c4ccccc4)c2O)OC(C)(C)C=C3)c1O	-19.8% (inactive)	
CN1CC[C@@]2(C)c3cc(OC(=O)Nc4ccccc4)ccc3N(C)[C@@H]12	3.06% (inactive)	
CN(C(=O)Cc1ccc(Cl)c(Cl)c1)C(CN1CCCC1)c1cccc(OCC(=O)O)c1 (stereo not given)	-0.219% (inactive)	
NCCc1ccc(S(=O)(=O)F)cc1	-0.55% (inactive)	
CN1CCC(c2c[nH]c3ccc(O)cc23)CC1	4.02% (inactive)	
CC(N)Cc1c[nH]c2ccc(OCc3cccs3)cc12 (stereo not given)	-0.333% (inactive)	
CN1C2CCC1CC(OC(c1ccccc1)c1ccccc1N)C2 (stereo not given)	-1.82% (inactive)	
CCCn1c(C)c(C(=O)c2ccc3ccccc3c2)c2ccccc21	-8.79% (inactive)	
C[Se]C[C@H](N)C(=O)O	-0.864% (inactive)	
COc1ccc2c(c1)[C@@]13CCCC[C@H]1[C@@H](C2)NCC3	0.245% (inactive)	
O=[N+]([O-])c1cc(O)c(O)c([N+](=O)[O-])c1	-2.91% (inactive)	
NC(=O)c1cc(N2CC2)c([N+](=O)[O-])cc1[N+](=O)[O-]	4.34% (inactive)	

Structure (SMILES)	activity, negative = inhibition	Potency
CC12NC(Cc3ccccc31)c1ccccc12 (stereo not given)	1.55% (inactive)	
NNC(N)=O	-0.0456% (inactive)	
CP(=O)(O)C1=CCNCC1	4.68% (inactive)	
CCCN(CCC)[C@H]1CCc2c(F)ccc(O)c2C1	-1.58% (inactive)	
Cc1c2ccncc2c(C)c2c1[nH]c1ccccc12	-4.75% (inactive)	
N[C@@]1(C(=O)O)CC[C@@H](C(=O)O)C1	0.392% (inactive)	
CC(N)[C@H](O)c1ccc(O)c(O)c1 (stereo not given in full)	-1.11% (inactive)	
Cc1o[nH]c(=O)c1CC(N)C(=O)O (stereo not given)	1.1% (inactive)	
C[C@H](Cc1ccc2c(c1)OC(C(=O)O)(C(=O)O)O2)NC[C@H](O)c1cccc(Cl)c1	-2.02% (inactive)	
CCCN(CCC)[C@@H]1CCc2cccc(O)c2C1	0.216% (inactive)	
CCCCCCC(C)(C)c1ccc([C@@H]2C[C@H](O)CC[C@H]2CCCO)c(O)c1	-12.9% (inactive)	
CC(=O)NBr	1.91% (inactive)	
CCCN(CCC)C1Cc2cc(OC)c(OC)cc2C1	-1.19% (inactive)	
Ic1ccccc1CNC1C2CCN(CC2)C1C(c1ccccc1)c1ccccc1 (stereo not given)	0.692% (inactive)	
COc1ccc(CNC(=O)/C=C/c2ccc3[nH]cc(CCN(C)C)c3c2)cc1	-0.394% (inactive)	
COc1ccc2c(c1)c(CCN1CCOCC1)c(C)n2C(=O)c1cccc(Cl)c1Cl	-12.8% (inactive)	
Oc1ccc2c3c1O[C@H]1c4oc5ccccc5c4C[C@@]4(O)C(C2)N(CC2CC2)CCC314 (stereo not given in full)	-2.05% (inactive)	
CC(N)c1cccc(Cl)c1Cl (stereo not given)	-0.874% (inactive)	
O=S1(=O)N(CCN2CC=C(c3c[nH]c4cc(F)ccc34)CC2)c2cccc3c2N1CCC3	-8.79% (inactive)	
N#C/C(=C/c1ccc(O)c(O)c1)C(N)=S	-6.15% (inactive)	

From PubChem BioAssay (NCATS)
